Source: PubChem BioAssay (National Center for Advancing Translational Sciences (NCATS))
Vaccinia mCherry – vaccinia inhibition (mCherry reporter); Vaccinia virus mCherry reporter infection, fluorescence; Potency, µM (top dose mostly 36.5 µM), for the others: at the highest dose activity change, negative = inhibition, actives largely listed as inhibitors; 0.63% of 310,000 active; calls by dose curve; tested in A549 cells; also: potency is read from the fitted curve at half-maximal effect; nearly all actives have a fitted effect of over 35% in size
LASV entry inh – blocks Lassa virus binding to or entry into cells. Lassa virus pseudotype entry inhibition, cell reporter. Potency, µM (top dose mostly 37.9 µM), for inactives: at the highest dose activity change, negative = inhibition, actives largely listed as inhibitors. 1.2% of 300,000 active; calls by dose curve; tested in HEK293 cells; also: potency is read from the fitted curve at half-maximal effect; nearly all actives have a fitted effect of over 50% in size
FMDV antiviral – antivirals against foot and mouth disease virus | 1.2% of 410,000 active | FMDV antiviral cell-based qHTS | Potency, µM (highest dose often 57.9 µM), without a hit: top-dose activity change, negative = inhibition, actives largely listed as inhibitors; calls by dose curve; tested in HEK293T cells; also: read-out not given here; potency is read from the fitted curve at half-maximal effect; nearly all actives have a fitted effect of over 45% in size
HCMV antiviral – blocks human cytomegalovirus replication | activity change, negative = inhibition, % at 57.5 µM | HFF cells, HCMV-luciferase reporter, 72 h; hits give low values | 4.5% of 410,000 active; in the data active = activity change below about -60%; inconclusive = no clear call, values can overlap the other calls; inactive = above about -39%
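Luciferase read-out from HCMV-luciferase-infected HFFs (MOI 1 PFU/cell) 72 h post infection at 37C; compounds added after 16 h cell attachment; activity normalized between buffer-only basal and Salinomycin (10uM) inhibitor controls.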
Marburg entry inh – Marburg virus entry inhibition; Marburg virus pseudotyped entry inhibition, cell reporter; Potency, µM (doses to about 37.8 µM), for the others: at the top dose activity change, negative = inhibition, most hits filed as inhibitors; 1.8% of 300,000 active; calls by dose curve; tested in HEK293 cells; also: potency is read from the fitted curve at half-maximal effect
Vaccinia Venus – vaccinia inhibition (Venus reporter). Potency, µM (top dose mostly 36.5 µM), without a hit: at the highest dose activity change, negative = inhibition, most hits filed as inhibitors. AID 720580. Vaccinia virus Venus reporter expression, fluorescence. 0.46% of 330,000 active; calls by dose curve; tested in A549 cells; also: potency is read from the fitted curve at half-maximal effect; nearly all actives have a fitted effect of over 30% in size
An asterisk follows results filed as active; i = inactive; ? = inconclusive; / = no result given; ! = a repeat was not active; [ ] = remark or other dose. Only some compounds are listed: those with a hit (about 6.5% of all), similar ones and a draw of the others. % is scaled to controls: 0 for no effect and ±100 for the full control effect.

SMILES	Vaccinia mCherry	LASV entry inh	FMDV antiviral	HCMV antiviral	Marburg entry inh	Vaccinia Venus
COCCN(C)C(=O)c1cnn(-c2ncc3c(n2)-c2ccccc2CC3)c1C	-2.7%	/	22.7%	/	/	-17.1%
Cc1cccc(N2CCN(C(=O)C3CC(=O)N(C4CCCC4)C3)CC2)c1C (centres undefined)	-28.6%	-11.7%	?	-63.0*	?	-11.8%
COc1ccc(Nc2cc3c(cn2)cc(-c2cccnc2)n3C)cn1	/	/	/	-17.7	/	/
O=c1[nH]c(=O)n(Cc2ccco2)c2c1C(C(F)(F)F)(C(F)(F)F)N=C(c1ccc(F)cc1)N2	/	?	4.47µM*	43.2	?	/
CCN(CC)S(=O)(=O)c1ccc2c(c1)C(=NO)c1cc(S(=O)(=O)N(CC)CC)ccc1-2	11.2µM*	?	20µM*	4.3	?	12.6µM*
C[C@]12CCC3C(CC[C@]4(O)CC(O)CC[C@@]34C=O)[C@]1(O)CCC2C1=CC(=O)OC1 (some centres undefined)	?	/	?	/	/	10µM*
Cc1ccc(CC(=O)Nc2nc3c(s2)CCCC3)cc1	8.91µM*	?	25.0%	-72.5*	?	-6.1%
Cc1ccccc1CN1C[C@@H]2C[C@@H](c3cn[nH]c3-c3ccc(F)cc3)N3CCC[C@@]23C1=O	?	?	15.1%	-71.1*	?	-14.8%
COCCn1c(N)c(C(=O)NCc2cccs2)c2nc3ccccc3nc21	/	-0.5%	4.0%	?	?	/
CCOC(=O)[C@]12CCCC=C1N(Cc1ccc3c(c1)OCO3)C(=O)[C@H](CC(=O)N1CCCC1)C2	-5.0%	/	-10.1%	-13.6	/	6.9%
O=C(NCC1CCCO1)c1cc2ccccc2nc1Cl (centres undefined)	/	/	14.7%	-69.5*	/	/
COc1ccc(-n2c(/C=C3/C(=O)Nc4ccccc43)nc3ccccc3c2=O)cc1	i	?	?	?	?	-6.4%
Nc1c(C(=O)NCc2ccccc2)c2nc3ccccc3nc2n1-c1ccc2c(c1)OCO2	-2.1%	?	/	-77.1*	?	-13.5%
COC(=O)C1CCCCN1Cc1ccc2c(c1)CN(C(=O)c1ccc(C)s1)CCO2 (centres undefined)	-4.5%	/	-0.4%	/	/	3.8%
COc1cccc(/C=C/c2ccc3ccccc3[n+]2C)c1OC	-29.4%	/	/	/	/	-12.3%
C[C@]12CC[C@H]3C(CCC4(O)CC(O)CC[C@]34C=O)C1=CC[C@H]2c1ccc(=O)oc1 (some centres undefined)	/	/	-6.1%	-98.6*	/	/
COc1ccc(OC)c(C(=O)N2CCc3c(cnc(C)c3CNS(=O)(=O)N(C)C)C2)c1	-11.5%	/	-15.3%	/	/	-9.7%
COc1ccccc1CN1C[C@@H]2C[C@@H](c3ccc(C)c(C)c3)N3CCC[C@@]23C1=O	?	0.7%	34.0%	-37.1	?	-1.2%
COc1ccc(N2CCN(C3CCCN(S(=O)(=O)c4ccccc4)C3)CC2)cc1 (centres undefined)	-0.6%	-12.0%	-0.9%	-31.4	0.3%	-15.9%
Cc1ccc(C(C)C)c(OCC(=O)Nc2nc3c(s2)CCCC3)c1	-13.4%	3.16µM*	-3.4%	-82.4*	?	8.0%
CCCCc1nc(NCCNC(=O)c2ccccc2)c(C#N)c2c1CSC(C)(C)C2	/	?	?	-103.9*	?	?
COc1ccc(OCC(=O)Nc2nc3c(s2)CCCC3)cc1	/	/	9.7%	?	/	/
CCOC(=O)CN1C(=O)NC(c2cccc(F)c2)C(C(=O)OC)=C1C (centres undefined)	/	/	/	/	-23.8%[14.2 µM]	/
CC(C)(C)c1ccc(OCC(=O)N/N=C/c2ccc(N3CCOCC3)cc2)cc1	-4.0%	0.092µM*	0.0%	-16.6	-23.3%	-23.2%
CCCSc1nc2cc(OC)c(OC)cc2c(=N)n1CCCN1CCOCC1	?	?	-19.7%	-25.3	14.1µM*	?
SMILES	Vaccinia mCherry	LASV entry inh	FMDV antiviral	HCMV antiviral	Marburg entry inh	Vaccinia Venus
O=C(Nc1nccs1)c1sc2ccccc2c1Cl	-17.5%[1.46 µM]	12.6µM*	0.0%	64.8	7.08µM*	-25.1%
Cc1cc(SCC(=O)c2ccc(O)c(O)c2)n2nc(C)c(-c3ccccc3)c2n1	11.2µM*	/	-21.5%	-29.8	/	-28.8%
COc1ccc(NC(=S)Nc2nc(CC(=O)Nc3ccccc3OC)cs2)cc1	/	?	22.4µM*	?	?	/
CN(CC(=O)Nc1ccccc1Br)CC(=O)Nc1ccccc1-c1ccccc1	/	/	-27.7%	-18.2	/	/
COC(=O)C(C(C)=O)C(NC(=O)NCc1ccccc1)c1ccccc1 (centres undefined)	/	/	/	/	25.3%[14.2 µM]	/
COc1ccc2c(c1O)-c1c(OC)c(OC)cc3c1[C@H](C2)N(C)CC3	-20.2%	/	0.0%	-62.6*	/	-11.7%
CCc1ccc(/C=C/C(=O)c2cc(Br)ccc(=O)c2O)cc1	/	?	-15.9%	-105.7*	?	?
CCn1c([N+](=O)[O-])nc2c1c(=O)[nH]c(=O)n2C	/	18.3µM*	?	-98.1*	?	/
C=CCN1CCc2cccc3c2C1Cc1ccc(O)c(O)c1-3 (centres undefined)	-5.3%	/	-0.5%	/	11.2µM*	-20.1%
NC(=S)N/N=C1/CCSc2ccc3ccccc3c21	14.1µM*	-11.9%	?	?	?	?
CC(C)(C)n1nnnc1C(c1ccccc1)N1CCN(C/C=C/c2ccccc2)CC1 (centres undefined)	i	/	-5.7%	7.6	/	-5.1%
O=C(Nc1nccs1)c1sc2cc(Cl)ccc2c1Cl	-12.5%	?	36.2%	93.1	?	-15.4%
COc1ccc2c(c1)[C@@]1(OCCC=C[C@@H]1C)C(=O)N2Cc1ccc(Br)cc1	/	/	/	/	5.4%[14.2 µM]	/
CC(Nc1oc(-c2ccc(COc3ccccc3)o2)nc1C#N)c1ccccc1 (centres undefined)	?	?	-12.7%	-79.0*	-0.7%[46.1 µM]	-28.8%
CCCC(=O)NC1CCc2cc(OC)c(OC)c(OC)c2-c2ccc(OC)c(=O)cc21 (centres undefined)	?	?	-6.0%	-91.3*	?	?
CCn1cc2c(n1)-c1c(oc(C(=O)Nc3cccc(C)c3C)c1C)CC2	-7.8%	6.6%[46.1 µM]	39.2%	78.9	/	1.1%
O=c1[nH]c(=S)[nH]cc1Oc1ccc(Cl)cc1Cl	i	/	-10.5%	-96.9*	/	-10.0%
COc1ccccc1CNC(=O)c1cnc2sc(N3CCOCC3)nn2c1=O	-5.3%	15.6%[46.1 µM]	-12.6%	13.1	/	-15.4%
CCCCn1c(SCc2nc3ccccc3s2)nc2cc(S(N)(=O)=O)ccc21	-22.7%	?	-22.0%	34.6	1.83µM*	?
Cc1cccc(NC(=O)CSc2nnc3ccc(-c4cccnc4)nn23)c1	i	/	-20.5%	22.2	/	-4.7%
